Source: PubChem BioAssay (National Center for Advancing Translational Sciences (NCATS))
IL-1B inflam inh = inhibitors of inflammasome signaling (IL-1 beta secretion); THP-1 LPS/ATP IL-1B secretion, AlphaLISA, 16 h; active compounds read low; actives 4.7% (n = 360,000); activity change, % at 57.5 µM; in the data active = activity change below about -50%; inconclusive = mostly about -30% to -49%; note: % is set by controls: 0 for no effect and ±100 for the full control effect
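Secreted IL-1B measured by AlphaLISA bead assay after 16 h compound exposure of THP-1 cells; compounds (final up to 57.5 uM) added 1 h before LPS (250 ng/mL) and ATP (1.25 mM) stimulation; lower signal means less secretion.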
SW480 rereplic = induces DNA re-replication in SW480 colon adenocarcinoma cells; Potency, µM (series often up to 46.1 µM), inactives show at the top dose re-replication activation, actives largely listed as activators; SW480 DNA re-replication, Hoechst DNA content imaging, 48 h; actives 1.8% (n = 340,000); note: potency is the fitted concentration of half-maximal effect; % of control where 0% means no effect; nearly all actives have a fitted effect of over 55% in size
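DNA re-replication was detected as more nuclei of elevated Hoechst intensity after 48 hr exposure to compound (23 nL pinned per well of 250 cells).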
TDP1 cell noCPT = qHTS for Inhibitors of human tyrosyl-DNA phosphodiesterase 1 (TDP1): qHTS in cells in absence of CPT | DT40 Tdp1-/- hTDP1 cells, no CPT, ATP luminescence, 48 h | Potency, µM (series often up to 46.2 µM), inactives show at the top dose activity change, negative = growth inhibition, actives largely listed as inhibitors | actives 15% (n = 420,000) | AID 686978, 2013; note: potency is the fitted concentration of half-maximal effect; % is set by controls: 0 for no effect and ±100 for the full control effect; nearly all actives have a fitted effect of over 55% in size
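Camptothecin absent (DMSO only). Human TDP1-complemented DT40 knockout cells, 400 cells/well, 37 °C for minimum 48 hr; ATP measured via CellTiter-Glo, 30 min dark incubation, luminescence.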
MCF10A rerep = DNA re-replication induction in MCF 10a cells. actives 2.9% (n = 350,000). Potency, µM (series often up to 46.1 µM), for the others: at the top dose activity, positive = re-replication, actives largely listed as activators. AID 624296. MCF 10A DNA re-replication, Hoechst nuclear intensity, 48 h; note: potency is the fitted concentration of half-maximal effect; % of control where 0% means no effect; nearly all actives have a fitted effect of over 50% in size
TDP1 cell CPT = growth inhibition of DT40 Tdp1-/-;hTDP1 cells with camptothecin (screen for TDP1 inhibitors) | chicken DT40 Tdp1-/-;hTDP1 cells + 20 nM CPT, ATP luminescence, 48 h | Potency, µM (titrated, usually from 46.2 µM), for inactives: top-dose activity change, negative = growth inhibition, hits mostly inhibitors | actives 12% (n = 420,000) | AID 686979; note: potency is the fitted concentration of half-maximal effect; % is set by controls: 0 for no effect and ±100 for the full control effect; nearly all actives have a fitted effect of over 55% in size
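Chicken DT40 Tdp1-/- cells complemented with human TDP1, 400 cells/well, exposed to compounds plus 20 nM camptothecin for at least 48 h at 37 C; viability read as ATP content by CellTiter-Glo luminescence.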
Chronic BCR inh = blocks chronic active B-cell receptor signaling | ABC-DLBCL IkBa-CBG/CBR reporter, luminescence ratio, 4 h | Potency, µM (highest dose often 46.1 µM), without a hit: at the top dose activity change, negative = inhibition, actives largely listed as inhibitors | actives 0.05% (n = 340,000) | AID 493014; active = well fitted inhibition curve with a large enough effect in the signal ratio, with a control signal flat, not every such curve was filed as active; inconclusive = small, poorly fitted or top-dose-only effect, or effect the other way, or a change in a side signal; the % refers to the signal ratio;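 note: potency is the fitted concentration of half-maximal effect; plate controls were basal doxycycline-induced cells for no effect and cells given 10 µM MG132 for full effect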
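TMD8 ABC-DLBCL cells carrying doxycycline-inducible green luciferase fused to IkappaBalpha plus unfused red luciferase were exposed to compounds (up to 46 uM) for 4 hrs at 37C. Activity came from the overlap-corrected green/red luminescence ratio.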
Starred values were filed as active, the others as inactive; [ ] = remark or other dose. A selection: hits, their analogues and other compounds. The true share with any hit is near 19%. Unless noted, calls come from the whole dose curve; as a rule, active = well fitted curve in the direction sought with a large enough effect; inconclusive = small, poorly fitted or top-dose-only effect, or another doubt; inactive = no such curve, though single readings can be large; an effect the other way counts as inactive or inconclusive.

For COC(=O)C1C2C=CC3(CN(CCc4ccccc4)C(=O)C13)O2 (centres undefined) the results were IL-1B inflam inh 21, SW480 rereplic 20%, TDP1 cell noCPT -11%, MCF10A rerep 4%, TDP1 cell CPT -6% and Chronic BCR inh 9%.
Screening COc1ccc(NC(=O)CCn2nc(C)cc2C)cc1 returned IL-1B inflam inh 1, SW480 rereplic -12%, TDP1 cell noCPT 1%, MCF10A rerep 3%, TDP1 cell CPT 9% and Chronic BCR inh inconclusive.
Screening O=C(NCCC(=O)N(Cc1ccco1)Cc1cccs1)c1ccc([N+](=O)[O-])cc1 returned IL-1B inflam inh -3, SW480 rereplic 2%, TDP1 cell noCPT inconclusive, MCF10A rerep 6%, TDP1 cell CPT inconclusive and Chronic BCR inh -5%.
Screening CC1CCN(CCCCOc2ccc(Cl)cc2)CC1 returned IL-1B inflam inh -26, SW480 rereplic 10%, TDP1 cell noCPT -24%, MCF10A rerep inconclusive, TDP1 cell CPT -19% and Chronic BCR inh 0%.
Screening Cc1ccc(NC(=O)CC(C)S(=O)(=O)c2ccc3c(c2)NC(=O)CO3)cc1Cl (centres undefined) returned TDP1 cell noCPT 21µM* and TDP1 cell CPT -7%.
`COc1ccc(C(=O)NC(=S)N2CC(C)OC(C)C2)cc1OC` (centres undefined) gave IL-1B inflam inh -6, SW480 rereplic 2%, TDP1 cell noCPT 0%, MCF10A rerep -1%, TDP1 cell CPT 11% and Chronic BCR inh -5%.
For Cn1c(O)c(N=NC(=O)C2COc3ccccc3O2)c2ccccc21 (centres undefined) the results were IL-1B inflam inh 24, SW480 rereplic -13%, TDP1 cell noCPT inconclusive, MCF10A rerep 0%, TDP1 cell CPT inconclusive and Chronic BCR inh -23%.
For CCOc1ccc(C2c3c(oc4ccc(C)cc4c3=O)C(=O)N2CCCN(C)C)cc1 (centres undefined) the results were TDP1 cell noCPT -6%, TDP1 cell CPT 2% and Chronic BCR inh -1%.
Screening CCOc1c(Br)cc(CNc2ccc(N3CCOCC3)cc2)cc1OC returned IL-1B inflam inh -20, SW480 rereplic -23%, TDP1 cell noCPT inconclusive, MCF10A rerep 9%, TDP1 cell CPT inconclusive and Chronic BCR inh -12%.
For C/C(=C\c1ccco1)C1C(C#N)=C(N)OC2=C1C(=O)CC(C)(C)C2 (centres undefined) the results were IL-1B inflam inh -1, SW480 rereplic 3%, TDP1 cell noCPT inconclusive, MCF10A rerep 4%, TDP1 cell CPT 26µM* and Chronic BCR inh inconclusive.
Screening CN1CCc2c(sc(NC(=O)c3ccc(S(=O)(=O)N4CCOCC4)cc3)c2C(N)=O)C1 returned IL-1B inflam inh 10, SW480 rereplic 2%, TDP1 cell noCPT -30%, MCF10A rerep 2%, TDP1 cell CPT -22% and Chronic BCR inh 2%.
Screening COc1cc(Cl)c(C)cc1NC(=O)CN1CCN(C(=O)C2CC2)CC1 returned IL-1B inflam inh 2, SW480 rereplic inconclusive, TDP1 cell noCPT inconclusive, MCF10A rerep -13%, TDP1 cell CPT inconclusive and Chronic BCR inh 0%.
`C/C(=N\OCC(=O)OC(C)C(=O)Nc1ccc(C)c(S(=O)(=O)N2CCOCC2)c1)c1ccc2c(c1)OCO2` (centres undefined) gave IL-1B inflam inh 0, SW480 rereplic 14%, TDP1 cell noCPT 3%, MCF10A rerep -3% and TDP1 cell CPT -14%.
CN(C)CCCN(Cc1ccccc1)C(=S)Nc1ccc(SC(F)F)cc1 was read as IL-1B inflam inh inconclusive, SW480 rereplic 12%, TDP1 cell noCPT 23µM*, MCF10A rerep 24%, TDP1 cell CPT 18µM* and Chronic BCR inh -7%.
`CC(C)NC(=O)C1(C)Cc2c(-c3ccc(N(C)C)cc3)ccnc2O1` (centres undefined) gave IL-1B inflam inh 8, TDP1 cell noCPT 4.1µM* and TDP1 cell CPT 4.1µM*.
Screening O=C(O)CCC(=O)N1N=C(c2ccccc2)CC1c1ccc(Br)cc1 (centres undefined) returned IL-1B inflam inh 13, SW480 rereplic -7%[9.22 µM], TDP1 cell noCPT -20%, MCF10A rerep -7%, TDP1 cell CPT -3% and Chronic BCR inh 9%.
`O=C(O)CCc1ccc(-c2ccc(Br)cc2)o1` gave IL-1B inflam inh -65*, SW480 rereplic 5.8µM*, TDP1 cell noCPT -5%, MCF10A rerep inconclusive, TDP1 cell CPT -10% and Chronic BCR inh inconclusive.
For COc1ccc(Cn2cc3c(-c4ccc(F)cc4)nnc-3c3cc(OC)c(OC)cc32)cc1 the results were IL-1B inflam inh 0, SW480 rereplic inconclusive, TDP1 cell noCPT 4.1µM*, MCF10A rerep inconclusive, TDP1 cell CPT 4.1µM* and Chronic BCR inh inconclusive.
COc1ccc(-c2csc(NC(=S)NC(=O)c3cc4ccccc4o3)n2)cc1Br was read as IL-1B inflam inh -12, SW480 rereplic -17%, TDP1 cell noCPT 4%, MCF10A rerep 8%, TDP1 cell CPT -12% and Chronic BCR inh inconclusive.
Screening COc1ccc(Nc2ncnc3scc(-c4ccc(OC)cc4)c23)cc1 returned IL-1B inflam inh 0, SW480 rereplic 15µM*, TDP1 cell noCPT 4.6µM*, MCF10A rerep 5.2µM*, TDP1 cell CPT 2.9µM* and Chronic BCR inh inconclusive.
`COc1ccc(C(=O)Nc2ccc(N3CCCC3)cc2)cc1Br` gave IL-1B inflam inh -10, SW480 rereplic -9%, TDP1 cell noCPT inconclusive, MCF10A rerep -3%, TDP1 cell CPT inconclusive and Chronic BCR inh inconclusive.
Screening Cc1c(NC(=O)c2cccc(-c3cc4ccccc4oc3=O)c2)cccc1-c1nc2ncccc2o1 returned IL-1B inflam inh 31, SW480 rereplic -4%, TDP1 cell noCPT 21µM*, MCF10A rerep 0%, TDP1 cell CPT 26µM* and Chronic BCR inh 10%.
Cc1nc(SCC(=O)NCCc2ccccc2)c2oc3ccccc3c2n1 was read as IL-1B inflam inh 10, SW480 rereplic 6%, TDP1 cell noCPT -13%, MCF10A rerep 3%, TDP1 cell CPT 3% and Chronic BCR inh 1%.
For O=C(CSc1nn(-c2ccc(Cl)cc2)c(=S)s1)N1CCN(C(=O)c2ccco2)CC1 the results were IL-1B inflam inh -1, SW480 rereplic inconclusive, TDP1 cell noCPT -24%, MCF10A rerep inconclusive, TDP1 cell CPT 2% and Chronic BCR inh inconclusive.
Screening COc1ccc(-c2cc(C(=O)Nc3ccc(C)c(C)c3)no2)cc1 returned IL-1B inflam inh 15, SW480 rereplic 0%, TDP1 cell noCPT inconclusive, MCF10A rerep -2%, TDP1 cell CPT inconclusive and Chronic BCR inh -1%.
Screening N#Cc1c(-n2cccc2/C=N/O)sc2c1CCCC2 returned IL-1B inflam inh -24, SW480 rereplic 2%, TDP1 cell noCPT inconclusive, MCF10A rerep 1%, TDP1 cell CPT inconclusive and Chronic BCR inh 5%.
`NC(=O)NCCC1=CCCCC1` gave IL-1B inflam inh -9, SW480 rereplic -5%, TDP1 cell noCPT -13%, MCF10A rerep 4%, TDP1 cell CPT -8% and Chronic BCR inh 20%.
